Hit rate of the full screen: of about 2,300 compounds, about 550 (24%) were called active. How the calls were made is not given here. Only a sample is shown. Entries with a potency or affinity are not part of this list.

The test in a line: Vero E6 cell cytotoxicity, dose response, cytotoxicity control for non-replicating M. tuberculosis project, secondary assay (AID 492998). The settings on record: series mostly up to 20 µM.
Turning to `CCOC(=O)COc1ccc2c(c1)c(C(C)=O)c(C)n2Cc1ccccc1`, the call was inactive.
The result for `Cc1c(C(=O)N(C)C)sc2nc(-c3ccccn3)[nH]c(=O)c12` reads “inactive”; that for `Cc1nnc(SCCC(=O)Nc2ccc(Cl)cc2)o1`, “inactive”; that for `O=C(COc1ccccc1)NNc1nc2ccccc2s1`, “inactive”.
The result for `CCOc1ccc(OCC(=O)Nc2nccs2)cc1` reads “inactive”; that for `Cc1nc2ccc(OC(=O)c3ccccc3)cc2s1`, “inactive”.
The result for `CCOc1ccc2nc(/N=C/c3nc(-c4ccccc4)oc3O)sc2c1` reads “inactive”; that for `CCCNC(=O)OCC12CC3CC(CC(C3)C1)C2`, “inactive”; that for `N=C1/C(=C/c2ccc(OC(=O)c3ccco3)cc2)C(=O)N=C2SC=CN12`, “inactive”.
For `c1ccc(CNCCC(Cc2ccccc2)c2ccco2)cc1` (configuration not stated), the call was inactive.
The result for `CC(C)(C)C(=O)/C=C/Nc1ccccc1O` reads “inactive”.
On to `CC(=O)c1ccc(Sc2nnnn2-c2ccccc2)c([N+](=O)[O-])c1`, for which the molecule was classed as inactive.
Under `Cc1cc(C)n(C(=O)c2ccc([N+](=O)[O-])cc2[N+](=O)[O-])n1` stands “inactive”.
As for `O=C(NCc1cccs1)c1ccc([N+](=O)[O-])cc1`, the call was inactive.
Under `CC(=O)Nc1ccc(NC(=O)c2cc([N+](=O)[O-])cc([N+](=O)[O-])c2)cc1` stands “inactive”; under `COc1ccc2cc(C(=O)NCc3ccccc3)c(=O)oc2c1`, “inactive”.
Turning to `CC(C)OC(=O)c1cc(C(=O)c2cc(Cl)ccc2O)coc1=N`, the call was inactive.
With `O=C(NNc1ccc([N+](=O)[O-])cc1)C1CC1c1ccccc1` (configuration not stated), the molecule was called inactive.
The result for `CC(C)(C)c1ccc(OCCC(=O)OCC(=O)NC2CC2)cc1` reads “inactive”; that for `O=C(Oc1ccc(F)cc1)c1ccc2c(=O)n3c(nc2c1)CCC3`, “inactive”.
The result for `COC(=O)c1ccc(N2CCN(CCNC(=O)Nc3ccc(OC)cc3)CC2)cc1` reads “inactive”.
The result for `C#CCSc1nnc(-c2ccc(O)cc2)o1` reads “inactive”; that for `C#CCSc1nnc(-c2ccc(C)cc2)o1`, “inactive”.
For `Cc1cc(Cl)ccc1N(CC(=O)NCc1ccccc1)S(C)(=O)=O`, the outcome was inactive.
Regarding `CCCCn1nnc(NC(=O)COc2ccc(Cl)c(C)c2)n1`, the call was inactive.
Under `COc1ccc(OC(=O)CCc2c[nH]c3ccccc23)cc1` stands “inactive”; under `O=C(COC(=O)CCc1c[nH]c2ccccc12)NCc1ccc2c(c1)OCO2`, “inactive”; under `O=C(COC(=O)CCc1c[nH]c2ccccc12)NCc1ccc(Cl)cc1`, “inactive”.
Under `N#Cc1ccc(COC(=O)CCc2c[nH]c3ccccc23)cc1` stands “inactive”.
Under `C=Cc1cccc(NC(=O)COc2ccccc2)c1` stands “inactive”; under `COc1ccc(Cc2nnc(SCc3ccc([N+](=O)[O-])cc3)o2)cc1`, “inactive”.
Regarding `Cc1[nH]nc2c1C(c1ccc(-c3ccc(Cl)cc3)o1)C(C#N)=C(N)O2` (configuration not stated), the molecule was classed as inactive.
Under `O=C1/C(=C/c2ccco2)CCC1C1CCCC1` (configuration not stated) stands “inactive”; under `CC(NC(=O)COc1ccccc1F)C1CC2CCC1C2` (configuration not stated), “inactive”.
The result for `CCOC(=O)c1ccc(NC(=O)CCSCCc2ccccn2)cc1` reads “inactive”; that for `CCOc1ccc(-c2nc3ccccc3c(=O)o2)cc1`, “inactive”.
Under `CCOC(=O)N1CCC(NS(=O)(=O)c2cc3c(cc2Cl)NC(=O)CO3)CC1` stands “inactive”; under `CCCNC(=O)N1CCC(c2ccc3c(c2)OCO3)CC1`, “inactive”.
On to `COc1ccc(C2(O)CCN(CCCCOc3ccccc3)CC2)cc1`, for which the outcome was inactive.
Under `OCC1(CCOc2ccccc2)CCN(Cc2cc(Cl)ccc2O)CC1` stands “inactive”; under `COc1cccc2cc(C(=O)c3ccc([N+](=O)[O-])cc3)oc12`, “inactive”.
Under `CC1COC(=O)C(NNc2ccc(Cl)c(Cl)c2)=N1` (configuration not stated) stands “inactive”; under `CC(=O)Nc1cccc(-c2nc3ccccc3c(=O)o2)c1`, “inactive”; under `CC(C)Cc1cc(C(=O)Nc2ccc(F)cc2F)no1`, “inactive”.
The result for `CC(C)c1nnc(NC(=O)c2cc3cc(Br)ccc3oc2=O)s1` reads “inactive”; that for `CCCC(=O)Nc1cccc(-c2nc3ccccc3c(=O)o2)c1`, “inactive”.
Consider `O=C(Oc1ccc(/C=N/O)cc1)c1ccccc1Cl`, for which the outcome was inactive.
The result for `O=C(COC(=O)CCN1C(=O)/C(=C\C=C\c2ccccc2)SC1=S)Nc1cc(F)ccc1F` reads “inactive”; that for `O=C(NCCN1C(=O)S/C(=C\c2ccccc2F)C1=O)C1CCN(S(=O)(=O)c2cccs2)CC1`, “inactive”.
Under `CN1C(=O)/C(=C/c2cccc(Cl)c2)Sc2ccc(C(=O)N3CCCC3)cc21` stands “inactive”; under `O=C(O)CCCCCN1C(=O)/C(=C\c2ccncc2)SC1=S`, “inactive”; under `O=C(CC1CC2CCC1C2)NCc1cccs1` (configuration not stated), “inactive”.
The result for `CCOc1ccc(-c2cc(CCCC(=O)NCCC(C)C)no2)cc1` reads “inactive”.
With `Cc1ccc(N2C(=O)CC(Sc3nccc(C)n3)C2=O)cc1` (configuration not stated), the call was inactive.
For the molecule `Cc1cccc(C2=N/C(=C\c3cccnc3)C(=O)O2)c1`, the molecule was classed as inactive.
The result for `Cc1ccc(-c2noc(CCC(=O)Nc3cccc(C#N)c3)n2)cc1` reads “inactive”; that for `CCNc1nc(NC(C)(C)C)nc(N2CCCCC2)n1`, “inactive”; that for `COc1cc(NC(=O)C/C(C)=N/NC(=O)c2cccs2)c(OC)cc1Cl`, “inactive”.
Under `O=C(OCC(=O)N1CCCc2ccccc21)c1ccc(S(=O)(=O)C(F)F)cc1` stands “inactive”.
The result for `CCOC(=O)COc1ccc2c(c1)C(=O)CC(C)(c1cccnc1)O2` (configuration not stated) reads “inactive”; that for `O=C(N/N=C/c1ccc[nH]1)c1ccc2c(c1)OCO2`, “inactive”; that for `C/C(=N\NC(=O)c1cccs1)c1ccc2c(c1)OCO2`, “inactive”.
Regarding `CC(/C=C/c1ccccc1)=N\NC(=O)c1ccc2c(c1)OCCO2`, the molecule was called inactive.
`O=C(Oc1cccc2cccnc12)c1ccc2c(c1)OCCO2`: the result was inactive.
With `O=C(N/N=C\c1ccccc1OCc1ccccc1)c1ccco1`, the outcome was inactive.
Under `Cc1occc1C(=O)N/N=C/c1ccc[nH]1` stands “inactive”; under `COCCCn1c(=NC(=O)c2ccccc2)c(C#N)cc2c(=O)n3cccc(C)c3nc21`, “inactive”.
The result for `CCOC(=O)COc1c(-c2ccc(OC)cc2)oc2ccccc2c1=O` reads “inactive”; that for `O=C1CC(N2CCN(c3ccc(F)cc3)CC2)C(=O)N1Cc1ccccc1` (configuration not stated), “inactive”; that for `O=C1NCC(O)=C1C=Nc1ccccc1O`, “inactive”.
The result for `COC(=O)c1cccc(COC(=O)c2cc3ccccc3oc2=O)c1` reads “inactive”; that for `CN(CCCCOc1ccc(F)cc1)Cc1ccccc1`, “inactive”; that for `O=C(Nc1ccn(Cc2ccccc2)n1)c1ccc(F)cc1`, “inactive”.
As to `O=C(c1ccc([N+](=O)[O-])cc1[N+](=O)[O-])N1CCc2ccccc21`, the outcome was inactive.
The result for `CCOC(=O)c1ccc(COC(=O)c2ccc(-c3nnc(-c4ccccc4)o3)cc2)o1` reads “inactive”; that for `CC(/C=C/c1cccc([N+](=O)[O-])c1)=N\NC(=O)c1ccncc1`, “inactive”; that for `NC(=O)C1(N2CCCCC2)CCN(C2CC(=O)N(CCc3ccccc3)C2=O)CC1` (configuration not stated), “inactive”.
The result for `COC(CNC(=O)c1ccc2c3c(onc13)-c1ccccc1C2=O)OC` reads “inactive”.
Under `O=[N+]([O-])c1cc(N=Nc2ccc3ccccc3c2)ccc1O` stands “inactive”; under `CCCCCCOc1ccc(N2C(=O)CC(N3CCN(C(=O)c4ccco4)CC3)C2=O)cc1` (configuration not stated), “inactive”.
In the case of `O=C(/C=C/Nc1ccccc1O)c1ccco1`, the result was inactive.
The result for `O=C(Oc1ccccc1)c1ccc(NC(=O)c2ccco2)cc1` reads “inactive”; that for `Nc1nnc(SCCCC(=O)c2ccc(Br)cc2)s1`, “inactive”; that for `CC(=O)c1c(C)n(C)c2ccc(OC(=O)c3ccco3)cc12`, “inactive”.
Regarding `COc1cc(OC)cc(OC(=O)c2ccc3c(=O)n4c(nc3c2)CCC4)c1`, the molecule was called inactive.
The result for `COc1ccc(N2C(=O)CC(Sc3nc4ccccc4s3)C2=O)cc1OC` (configuration not stated) reads “inactive”; that for `COc1ccc(C(=O)CCS(=O)(=O)c2ccc(C)cc2)cc1OC`, “inactive”; that for `O=C1Nc2ccc(Br)cc2/C1=C/C(=O)c1ccc2c(c1)OCO2`, “inactive”.
The result for `O=C(N/N=C/C=C/c1ccccc1)c1cccs1` reads “inactive”; that for `c1ccc(-c2nnc(SCc3nnc(-c4cccs4)o3)o2)cc1`, “inactive”.
Consider `CCOC(=O)Cc1nc2cc(Cl)ccc2o1`, for which the molecule was classed as inactive.
Under `O=C1c2ccccc2CC1Sc1nnc(-c2ccncc2)o1` (configuration not stated) stands “inactive”.
Under `CCn1cc(C(=O)O)c(=O)c2cc(F)c(N3CCN(C(=S)NC(=O)c4ccccc4)CC3)cc21` stands “inactive”.
Under `O=C(COc1ccc(Cl)cc1)Nc1ccc(Cl)cn1` stands “inactive”; under `COc1cccc(COC(=O)CCNC(=O)c2ccc(Cl)cc2)c1OC`, “inactive”; under `CC(/C=C/c1ccco1)=N\NC(=O)c1cccc(Cl)c1`, “inactive”.
As to `CN(C)CC/C=C1/c2ccc(F)cc2Sc2ccc(Cl)cc21`, the call was inactive.
Under `O=C(COC(=O)c1ccc(Cl)s1)c1ccc[nH]1` stands “inactive”; under `O=C(NC(=S)Nn1cnc2c(cnn2-c2ccccc2)c1=O)c1ccccc1`, “inactive”.
Under `CC(NC(=O)c1cc([N+](=O)[O-])cc([N+](=O)[O-])c1)c1ccc(-n2ccnc2)cc1` (configuration not stated) stands “inactive”; under `Cc1cccc(C)c1NC(=O)c1sc(N)nc1-c1ccccc1`, “inactive”; under `O=C(COC(=O)Cc1ccc(Br)cc1)Nc1ccc(N2CCOCC2)cc1`, “inactive”.
Under `O=C(COC(=O)c1cc2ccccc2oc1=O)Nc1ccc(F)cc1F` stands “inactive”.
`Clc1ccc(OC2CCN(Cc3nc(CC4CC4)no3)CC2)cc1`: the outcome was inactive.
Under `CCOC(=O)CCSc1n[nH]c(=S)s1` stands “inactive”; under `C(=C\c1ccccc1)/CSc1nc2ncccc2[nH]1`, “inactive”.
As for `CC(C)=CCN1CCN(Cc2cn(C(C)C)c3ccccc23)CC1CCO` (configuration not stated), the outcome was inactive.
The result for `Cc1ccc(/C=C2\SC(N3CCCC3)=NC2=O)cc1` reads “inactive”; that for `CC(C)N1C(=O)NC(=O)C2(Cc3cc([N+](=O)[O-])ccc3N(C)C2c2ccccc2)C1=O` (configuration not stated), “inactive”.
Under `Cc1ccc(OCC(=O)Nc2ccc([N+](=O)[O-])cc2)cc1` stands “inactive”; under `Cc1ccc(NC(=O)COCC(=O)Nc2ccc(C)cc2)cc1`, “inactive”; under `NC(N)=N/N=C/c1cccc([N+](=O)[O-])c1O`, “inactive”.
Under `O=C(N/N=C/C=C/c1ccccc1[N+](=O)[O-])c1ccncc1` stands “inactive”.
On to `COc1cc(Cl)cc(/C=N/NC(N)=O)c1O`, for which the call was inactive.
Under `O=C(NNc1nc2ccccc2s1)Nc1ccc(F)cc1` stands “inactive”; under `O=[N+]([O-])c1c(Nc2ccccn2)cc(Cl)c2nonc12`, “inactive”.
Under `O=C(N/N=C/c1cccc([N+](=O)[O-])c1O)c1cccs1` stands “inactive”.

The values are drawn from PubChem BioAssay AID492998 (Southern Research Specialized Biocontainment Screening …, 2010).
